Inconclusive results are not listed. Calls of active or inactive are those of the source. Calls come from the whole dose curve.

The nature of the assay: Confirmation and Secondary Assays for Modulators of Hemoglobin Beta Chain Splicing at IVS2 654 and 705 loci. As to conditions: HeLa beta-globin IVS2-654 splicing GFP reporter, 48 h.
Description: NIH Chemical Genomics Center [NCGC]
NIH Molecular Libraries Screening Centers Network [MLSCN]
PI Name: Dr. Ryszard Kole
Modulation of Alternative Splicing as Therapy
Abnormal splicing is associated with a number of diseases, including cancer and genetic diseases such as cystic fibrosis, muscular dystrophy and beta-thalassemia. Alteration of disease associated splicing patterns provides a promising target for treatment. […] Mutations in the second intron of the b-globin gene at positions 654 or 705 are clinically relevant and cause mis-splicing which results in an out of frame gene product.
EGFP-654 HeLa Cells as screen system.
(§1) HeLa cell lines were stably transfected with a construct in which the EGFP (enhanced green fluorescent protein) cDNA was interrupted by the second intron of the beta-globin gene (IVS2-654). The ISV2 intron contains mutations which cause mis-splicing of EGFP and premature termination of EGFP which results in a nonfluorescent protein product. […] Expression of the transgene was driven by the CMV promoter. We concluded that a low molecular weight compound, which restored correct splicing of intron 2 would also generate functional EGFP protein, resulting in a fluorescent signal. Thus, the HeLa cells that express the EGFP-654 construct can be used for high throughput screening of a chemical library.
EGFP-705 HeLa Cells as screen system.
as §1, with “(IVS2-705).” for “(IVS2-654).”, “EGFP-705” for “EGFP-654”, “validation of splice site specificity of compounds identified in primary” for “high throughput”, “the ISV2 654 construct.” for “a chemical library.”
NCGC Assay Protocol Summary:
Confirmatory Screening. Freshly thawed HeLa EGFP-654 or EGFP-705 cells were seeded in 5 ul of optimem media (Invitrogen) containing 2 % fetal calf serum (Hyclone) and 1x penicillin/streptomycin (Invitrogen) at a concentration of 500 cells per well in 1536-well plates. Cells were incubated overnight at 37C in 5% CO2. The next day, cells were treated with DMSO, 500 nM antisense ISV2 654 (or 705) PNA control oligo, or library compound and allowed to grow at 37C in 5% CO2 for 2 days. The PNA oligo blocked the mutation site in the intron and allowed proper (wild type) splicing to occur, resulting in full length EGFP expression and also allowed for optimization of the assay parameters. Plates were read in the Acumen Explorer (TTP Labtech) using 488 nm laser excitation and 500-520 nm emission PMT filter in a 1 x 8 uM capture mode, and were read immediately after compound pinning (beta-globin-654-gfp-0hr), at 24 hours (beta-globin-654-gfp-24hr and beta-globin-705-gfp-24hr), and at 48 hours (beta-globin-654-gfp-48hr and beta-globin-705-gfp-48hr). Fluorescnet objects ranging in size from 5 to 250 uM were measured and the total peak GFP intensity for each well was used for data analysis. Cell death was measured by quantitating protease release by sick and dying cells using Promega's luminescent Cytotox-Glo reagent. Cells were treated with 2ul of Cytotox- Glo reagent incubated at room temperature for 5 minutes and read in the Viewlux plate reader with a 30 second integration time (beta-globin-654-protease-48hr and beta-globin-705-protease-48hr).
Keywords: Thalassemia, beta-thalassemia, beta-globin, EGFP, ISV2 654, ISV2 705, SSO, PNA, antisense, splicing, MLSMR, MLSCN, NIH Roadmap, qHTS, NCGC
Turning to `Nc1nc(=S)c2[nH]cnc2[nH]1`, the Potency is 1.12 µM (active).

In the case of `O=c1[nH]c(=O)n([C@@H]2O[C@H](CO)[C@@H](O)[C@H]2O)cc1F`, the Potency is 3.98 µM (active). To `OCC1OC(n2cnc3c(=S)nc[nH]c32)C(O)C1O` (stereo not drawn) belongs 1.78 µM (active); to `Nc1nc2n[nH]nc2c(=O)[nH]1`, 2.51 µM (active). For `CCn1c(C)nc([N+](=O)[O-])c1Sc1ncnc2nc[nH]c12`, the Potency is 2 µM (active).

`Nc1nc(=S)c2ncn([C@H]3O[C@@H](CO)[C@@H](O)[C@@H]3O)c2[nH]1`: the Potency is 1.26 µM (active). Turning to `S=C1NC=NC2N=CNC12` (stereo not drawn), the Potency is 1.58 µM (active).

Take `Cn1cnc([N+](=O)[O-])c1Sc1ncnc2nc[nH]c12`: the Potency is 2 µM (active).

(Values after PubChem BioAssay AID1405 (National Center for Advancing Translational Sciences (NCATS), 2008).)
